From PubChem BioAssay AID1159580 (chemical genetic matrix, 2015)
Screen size: about 5,500 compounds; about 2,000 (36%) were called active. Another 18% or so got no clear call; they are omitted. The list shows a part of the results. Unmarked numbers belong to inactive results. Cut-off read from the data, not from the text of the source: active = normalized growth mostly below about 0.91 (no sharp cut-off); inconclusive = no clear call, values can overlap the other calls; inactive = mostly above about 0.92.

Assay: chemical genetic growth profiling, strain panel (AID 1159580);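 note: tested at 20 µM; growth read once vehicle control cultures reached saturation at 30 °C; 1 = growth at the plate median or of vehicle wells; lower values mean less growth of the strain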
Conditions: growth OD

NC(=NCCCCCCN=C(N)N=C(N)Nc1ccc(Cl)cc1)N=C(N)Nc1ccc(Cl)cc1
normalized growth (S. cerevisiae deletion strains, locus YJR075W, strain HOC1, stronger effect = lower value): 0.0644 (active) | normalized growth (S. cerevisiae deletion strains, locus YKL009W, strain mrt4, stronger effect = lower value): 0.478 (active) | normalized growth (S. cerevisiae deletion strains, locus YKL068W, stronger effect = lower value): 0.977 | normalized growth (S. cerevisiae deletion strains, locus YKL085W, strain MDH1 (second series), stronger effect = lower value): 0.906 (active) | normalized growth (S. cerevisiae deletion strains, locus YKL085W, strain MDH1, stronger effect = lower value): 0.906 (active) | normalized growth (S. cerevisiae deletion strains, locus YKL160W, strain elf1, stronger effect = lower value): 0.0627 (active) | normalized growth (S. cerevisiae deletion strains, locus YKL190W, strain CNB1, stronger effect = lower value): 0.0461 (active) | normalized growth (S. cerevisiae deletion strains, locus YKR001C, strain vps1, stronger effect = lower value): 0.0656 (active) | normalized growth (S. cerevisiae deletion strains, locus YKR026C, strain gcn3, stronger effect = lower value): 0.0624 (active) | normalized growth (S. cerevisiae deletion strains, locus YKR091W, strain srl3, stronger effect = lower value): 0.0577 (active) | normalized growth (S. cerevisiae deletion strains, locus YLL001W, strain dnm1, stronger effect = lower value): 0.0629 (active) | normalized growth (S. cerevisiae deletion strains, locus YLL026W, stronger effect = lower value): 0.0551 (active) | normalized growth (S. cerevisiae deletion strains, locus YLL041C, strain sdh2, stronger effect = lower value): 0.0558 (active) | normalized growth (S. cerevisiae deletion strains, locus YLR027C, strain aat2, stronger effect = lower value): 0.0552 (active) | normalized growth (S. cerevisiae deletion strains, locus YLR039C, strain RIC1, stronger effect = lower value): 0.0768 (active) | normalized growth (S. cerevisiae deletion strains, locus YLR058C, strain SHM2, stronger effect = lower value): 0.0478 (active) | normalized growth (S. cerevisiae deletion strains, locus YLR102C, strain apc9, stronger effect = lower value): 0.0634 (active) | normalized growth (S. cerevisiae deletion strains, locus YLR113W, strain HOG1, stronger effect = lower value): 0.126 (active) | normalized growth (S. cerevisiae deletion strains, locus YLR221C, strain rsa3, stronger effect = lower value): 0.058 (active) | normalized growth (S. cerevisiae deletion strains, locus YLR258W, strain gsy2, stronger effect = lower value): 0.0585 (active) | normalized growth (S. cerevisiae deletion strains, locus YLR262C, strain YPT6 (second series), stronger effect = lower value): 0.0721 (active) | normalized growth (S. cerevisiae deletion strains, locus YLR262C, strain YPT6, stronger effect = lower value): 0.0923 (active) | normalized growth (S. cerevisiae deletion strains, locus YLR268W, strain sec22, stronger effect = lower value): 0.0678 (active) | normalized growth (S. cerevisiae deletion strains, locus YLR320W, strain mms22, stronger effect = lower value): 0.0755 (active) | normalized growth (S. cerevisiae deletion strains, locus YLR330W, strain CHS5, stronger effect = lower value): 0.0516 (active) | normalized growth (S. cerevisiae deletion strains, locus YLR342W, strain FKS1 (second series), stronger effect = lower value): 0.0692 (active) | normalized growth (S. cerevisiae deletion strains, locus YLR342W, strain FKS1, stronger effect = lower value): 0.063 (active) | normalized growth (S. cerevisiae deletion strains, locus YLR357W, strain rsc2, stronger effect = lower value): 0.116 (active) | normalized growth (S. cerevisiae deletion strains, locus YLR370C, strain arc18, stronger effect = lower value): 0.0607 (active) | normalized growth (S. cerevisiae deletion strains, locus YLR371W, strain rom2, stronger effect = lower value): 0.0627 (active) | normalized growth (S. cerevisiae deletion strains, locus YLR384C, strain iki3, stronger effect = lower value): 0.057 (active) | normalized growth (S. cerevisiae deletion strains, locus YLR418C, strain cdc73, stronger effect = lower value): 0.0991 (active) | normalized growth (S. cerevisiae deletion strains, locus YML016C, strain PPZ1, stronger effect = lower value): 0.0482 (active) | normalized growth (S. cerevisiae deletion strains, locus YML032C, strain rad52, stronger effect = lower value): 0.0699 (active) | normalized growth (S. cerevisiae deletion strains, locus YML120C, strain ndi1, stronger effect = lower value): 0.0569 (active) | normalized growth (S. cerevisiae deletion strains, locus YML124C, strain tub3, stronger effect = lower value): 0.0596 (active) | normalized growth (S. cerevisiae deletion strains, locus YMR058W, strain fet3, stronger effect = lower value): 0.0607 (active) | normalized growth (S. cerevisiae deletion strains, locus YMR078C, strain ctf18, stronger effect = lower value): 0.071 (active) | normalized growth (S. cerevisiae deletion strains, locus YMR125W, strain sto1, stronger effect = lower value): 0.0789 (active) | normalized growth (S. cerevisiae deletion strains, locus YMR129W, stronger effect = lower value): 0.0564 (active) | normalized growth (S. cerevisiae deletion strains, locus YMR205C, strain PFK2, stronger effect = lower value): 0.0855 (active) | normalized growth (S. cerevisiae deletion strains, locus YMR223W, strain ubp8, stronger effect = lower value): 0.0651 (active) | normalized growth (S. cerevisiae deletion strains, locus YMR231W, strain pep5, stronger effect = lower value): 0.064 (active) | normalized growth (S. cerevisiae deletion strains, locus YMR263W, strain SAP30, stronger effect = lower value): 0.0566 (active) | normalized growth (S. cerevisiae deletion strains, locus YMR307W, strain GAS1, stronger effect = lower value): 0.0969 (active) | normalized growth (S. cerevisiae deletion strains, locus YNL067W, strain RPL9B, stronger effect = lower value): 0.0509 (active) | normalized growth (S. cerevisiae deletion strains, locus YNL071W, strain lat1, stronger effect = lower value): 0.0604 (active) | normalized growth (S. cerevisiae deletion strains, locus YNL128W, strain TEP1, stronger effect = lower value): 0.0651 (active) | normalized growth (S. cerevisiae deletion strains, locus YNL153C, strain GIM3, stronger effect = lower value): 0.0505 (active) | normalized growth (S. cerevisiae deletion strains, locus YNL183C, strain NPR1, stronger effect = lower value): 0.139 (active) | normalized growth (S. cerevisiae deletion strains, locus YNL209W, strain ssb2, stronger effect = lower value): 0.057 (active) | normalized growth (S. cerevisiae deletion strains, locus YNL233W, strain BNI4, stronger effect = lower value): 0.0552 (active) | normalized growth (S. cerevisiae deletion strains, locus YNL248C, strain rpa49, stronger effect = lower value): 0.075 (active) | normalized growth (S. cerevisiae deletion strains, locus YNL250W, strain rad50, stronger effect = lower value): 0.909 | normalized growth (S. cerevisiae deletion strains, locus YNL271C, strain bni1, stronger effect = lower value): 0.607 (active) | normalized growth (S. cerevisiae deletion strains, locus YNL298W, strain CLA4, stronger effect = lower value): 0.0653 (active) | normalized growth (S. cerevisiae deletion strains, locus YNL307C, strain MCK1, stronger effect = lower value): 0.0676 (active) | normalized growth (S. cerevisiae deletion strains, locus YNL322C, strain KRE1 (second series), stronger effect = lower value): 0.0655 (active) | normalized growth (S. cerevisiae deletion strains, locus YNL322C, strain KRE1, stronger effect = lower value): 0.0467 (active) | normalized growth (S. cerevisiae deletion strains, locus YNR049C, strain mso1, stronger effect = lower value): 0.0617 (active) | normalized growth (S. cerevisiae deletion strains, locus YNR052C, strain pop2, stronger effect = lower value): 0.0607 (active) | normalized growth (S. cerevisiae deletion strains, locus YOL006C, strain TOP1, stronger effect = lower value): 0.107 (active) | normalized growth (S. cerevisiae deletion strains, locus YOL012C, strain htz1): 0.183 (active) | normalized growth (S. cerevisiae deletion strains, locus YOL147C, strain pex11, stronger effect = lower value): 0.0595 (active) | normalized growth (S. cerevisiae deletion strains, locus YOR001W, strain rrp6, stronger effect = lower value): 0.0681 (active) | normalized growth (S. cerevisiae deletion strains, locus YOR061W, strain CKA2, stronger effect = lower value): 0.0471 (active) | normalized growth (S. cerevisiae deletion strains, locus YOR069W, strain VPS5, stronger effect = lower value): 0.0468 (active) | normalized growth (S. cerevisiae deletion strains, locus YOR070C, strain gyp1, stronger effect = lower value): 0.0572 (active) | normalized growth (S. cerevisiae deletion strains, locus YOR080W, strain dia2, stronger effect = lower value): 0.0623 (active) | normalized growth (S. cerevisiae deletion strains, locus YOR083W, strain WHI5, stronger effect = lower value): 0.0615 (active) | normalized growth (S. cerevisiae deletion strains, locus YOR106W, strain vam3, stronger effect = lower value): 0.0675 (active) | normalized growth (S. cerevisiae deletion strains, locus YOR136W, strain idh2, stronger effect = lower value): 0.0708 (active) | normalized growth (S. cerevisiae deletion strains, locus YOR144C, strain elg1, stronger effect = lower value): 0.0593 (active) | normalized growth (S. cerevisiae deletion strains, locus YOR184W, strain ser1, stronger effect = lower value): 0.0744 (active) | normalized growth (S. cerevisiae deletion strains, locus YOR231W, strain MKK1, stronger effect = lower value): 0.0973 (active) | normalized growth (S. cerevisiae deletion strains, locus YOR265W, strain rbl2, stronger effect = lower value): 0.0543 (active) | normalized growth (S. cerevisiae deletion strains, locus YOR270C, strain vph1, stronger effect = lower value): 0.107 (active) | normalized growth (S. cerevisiae deletion strains, locus YOR290C, strain snf2, stronger effect = lower value): 0.0655 (active) | normalized growth (S. cerevisiae deletion strains, locus YOR316C, strain cot1, stronger effect = lower value): 0.0609 (active) | normalized growth (S. cerevisiae deletion strains, locus YPL051W, strain arl3, stronger effect = lower value): 0.0612 (active) | normalized growth (S. cerevisiae deletion strains, locus YPL055C, strain LGE1, stronger effect = lower value): 0.0688 (active) | normalized growth (S. cerevisiae deletion strains, locus YPL078C, strain atp4, stronger effect = lower value): 0.0665 (active) | normalized growth (S. cerevisiae deletion strains, locus YPL106C, strain sse1, stronger effect = lower value): 0.0968 (active) | normalized growth (S. cerevisiae deletion strains, locus YPL240C, strain hsp82, stronger effect = lower value): 0.0556 (active) | normalized growth (S. cerevisiae deletion strains, locus YPL241C, strain CIN2, stronger effect = lower value): 0.0486 (active) | normalized growth (S. cerevisiae deletion strains, locus YPL256C, strain CLN2, stronger effect = lower value): 0.124 (active) | normalized growth (S. cerevisiae deletion strains, locus YPR119W, strain clb2, stronger effect = lower value): 0.0667 (active) | normalized growth (S. cerevisiae deletion strains, locus YPR141C, strain kar3, stronger effect = lower value): 1.01 | normalized growth (S. cerevisiae deletion strains, locus YPR163C, strain tif3, stronger effect = lower value): 0.0696 (active) | normalized growth (S. cerevisiae deletion strains, locus YPR167C, strain met16, stronger effect = lower value): 0.0625 (active) | normalized growth (S. cerevisiae deletion strains, strain wtn01, stronger effect = lower value): 0.0592 (active) | normalized growth (S. cerevisiae strains, strain wild type, stronger effect = lower value): 0.0489 (active)
